The results in this text go back to PubChem BioAssay (NCI).

The panel holds about 83,000 compounds, 20% with a hit somewhere; the sample as a whole holds those more often.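 Single-concentration screen, 48 h exposure, 96-well plates. Endpoint: percent growth. Below 10 = active.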 The source made the active and inactive calls.

This test has as its system HL-60(TB) leukemia. The test is described as follows: NCI-60 one-dose screen, 48 h (100 = growth as untreated, 0 = no growth, -100 = all killed). The settings on record: 10 µM unless noted.
Turning to `Cc1ccc2c(c1)C(=O)/C(=C/c1cccc(OCC(=O)c3ccc(Cl)cc3)c1)CS2`, the growth was 43.1% (inactive).

As to `CN1CCN(CCCOC(=O)c2c3c(n4ccccc24)C(=O)c2ncccc2C3=O)CC1`, the growth was 30% (inactive).

On to `Cc1cccc(-c2nnc(SCC(=O)Nc3ncc(Cc4ccccc4)s3)n2N2C(=O)CSC2=S)c1`, for which the growth was 97.8% (inactive).

On to `CC(C)c1ccc(S(=O)(=O)NC(=O)NC2CCCC2)cc1`, for which the growth is 90.8% (inactive).

In the case of `O=S(=O)(NCCO)c1ccc(OCCOc2ccc(S(=O)(=O)NCCO)cc2)cc1`, the growth is 68.4% (inactive).

For `Cc1oc(-c2ccc(Cl)cc2)nc1C1=NN(C(=O)c2ccncc2)C(c2ccccc2)C1` (stereo not given), the growth was 97.7% (inactive).

Regarding `Clc1cccc(Nc2nc(Nc3cnc4ccccc4c3)c3[nH]cnc3n2)c1`, the growth is 121% (inactive).

On to `CS(=O)(=O)N1CCN(Cc2cc3nc(-c4cccc5[nH]ncc45)nc(N4CCOCC4)c3s2)CC1`, for which the growth was 23.6% (inactive).

Turning to `O=C(C[Si](CC(=O)c1cccc(C(F)(F)F)c1)CC(=O)c1cccc(C(F)(F)F)c1)c1cccc(C(F)(F)F)c1`, the growth was -40.8% (active).

As for `NC(=N\N=C/c1ccc(O)cc1)/C(N)=N\N=C/c1ccc(O)cc1`, the growth is 25.9% (inactive).

Turning to `CCc1ccccc1NC(=O)c1sc2nc3c(cc2c1N)CCCC3`, the growth was 2.66% (active).

As to `C=C(C)[C@@H]1CC[C@]2(C)[C@H](CC=C3[C@@H]4C[C@](C)(C(=O)N5CCN(C)CC5)CC[C@]4(C)CC[C@]32C)[C@@]1(C)CCC#N`, the growth was 22.6% (inactive).

For `C=C1C(=O)O[C@H]2[C@H]1CC/C(COC(=O)C(=O)c1c[nH]c3ccc(OC)cc13)=C\CC[C@@]1(C)O[C@@H]21`, the growth was -53.2% (active).

For the compound `CC(C)CCSc1nc(Nc2ccccc2)c(C#N)c(-c2ccccc2)n1`, the growth is 76.5% (inactive).

Regarding `Nc1n[nH]c2ccc([C@@H]3Nc4ccc5[nH]ncc5c4[C@H]4[C@H]5CCC(C5)[C@H]43)cc12`, the growth was -41.5% (active).

In the case of `O=C1Nc2ccccc2C1=NC1CCCCC1`, the growth was 110% (inactive).

Turning to `C[n+]1ccccc1C[n+]1ccccc1`, the growth is 90.9% (inactive).

As for `N#Cc1nc(-c2ccc(F)cc2)oc1S(=O)(=O)N1CCCCC1`, the growth was 32.4% (inactive).

Turning to `O=C(NCCN1CCOCC1)OCc1ccc2c(Cl)cc(Cl)c(O)c2n1`, the growth is 73.1% (inactive).

On to `Clc1ccc(/C=N\N=C\c2ccc(Cl)c(Cl)c2)cc1Cl`, for which the growth was 135% (inactive).

Regarding `Cn1ncc2c(Sc3ccc(Cl)cc3)ncnc21`, the growth is 81.4% (inactive).

As for `COc1ccc(NC(=O)c2ccc3c(c2)nc(-c2cc4ccccc4[nH]c2=O)n3-c2cc(C(C)(C)C)[nH]n2)cc1`, the growth is 96.8% (inactive).

In the case of `C#CCNC(=O)CC[C@]1(C)[C@H]2CC[C@@H]3[C@@H]([C@@](C)(O)CCC=C(C)C)CC[C@@]3(C)[C@]2(C)CC[C@H]1C(=C)C`, the growth was -41% [100 µM] (active).

With `CCC(N)(C(=O)O)c1ccc(F)cc1` (stereo not given), the growth was 87.1% (inactive).

For the compound `C=C1C(=O)O[C@H]2[C@H]1CC/C(C=Nc1c(N)cc(C(F)(F)F)cc1Br)=C\CC[C@@]1(C)O[C@@H]21`, the growth is -13.1% (active).

As to `CC(C)N(C(=S)SSC(=S)N(C(C)C)C(C)C)C(C)C`, the growth was 122% (inactive).

With `O=C1C=CC(Nc2ccccc2[N+](=O)[O-])C1Nc1ccccc1[N+](=O)[O-]` (stereo not given), the growth was 25.1% (inactive).

`O=C1/C(=C/c2ccc(Cl)cc2)CN(C(=O)C(Cl)Cl)C/C1=C\c1ccc(Cl)cc1`: the growth is -19.3% (active).

`CCCCCCCCCCCCOC(=O)/C=C\C(=O)NC(N)=O`: the growth was 52.3% (inactive).

For the compound `CN(C)N1C(=O)c2c(Cl)c(Cl)c(Cl)c(Cl)c2C1=O`, the growth was 95.8% (inactive).

For `COc1cc([C@@H]2c3cc4c(cc3C(O[C@@H]3O[C@@H]5CO[C@@H](c6cccs6)OC5[C@H](O)[C@H]3O)C3COC(=O)[C@@H]32)OCO4)cc(OC)c1O` (stereo not given in full), the growth was -21.7% (active).

In the case of `O=C(NCCCN1CCC(N2CCCCC2)CC1)C1=Cc2cc(Br)ccc2OC1`, the growth was 36.3% (inactive).

In the case of `c1ccc(/C(=N\N=C(/c2ccccc2)c2cccs2)c2cccs2)cc1`, the growth was 91.1% (inactive).

As for `COc1ccc(-c2cn3c(C(=O)Nc4ccccc4Cl)c(-c4ccccc4)c4c3n2CCCC4)cc1`, the growth was 83.4% (inactive).

`COc1cccc(Nc2ccnc3[nH]c4ccc([N+](=O)[O-])cc4c23)c1`: the growth was 35.4% (inactive).

With `Cc1cc(O)c(C2=NN(c3ccc(S(N)(=O)=O)cc3)C(/C=C/c3ccccc3)C2)cc1Cl` (stereo not given), the growth is 89.7% (inactive).

For the compound `ClC1=C(Cl)C(Cl)=C(Cl)C1=Cc1ccc(Cl)cc1Cl`, the growth is -12.7% (active).

Take `O=C(O)c1ccc2c(c1)C(=O)N(Cc1ccccc1)C2=O`: the growth is 93.1% (inactive).

Take `COc1ccc(Cc2cnc(NC(=O)c3ccc4c(c3)OCCO4)s2)cc1`: the growth is -42.1% (active).

For the compound `COc1ccc(CCNC2=CC(=O)CCC2)cc1OC`, the growth is 69.4% (inactive).
